For orientation: inhibition means the drop in the measured response relative to a control, in per cent.

SMILES strings stand for the structures. In all, about 360,000 compounds went through this assay and about 7,300 (2%) were called active. This is one part of a sample in which actives are shown more often than they occur. A number with no mark means an inactive call. Cut-off read from the data, not from the text of the source: active = inhibition above about 50%; inactive = the rest.

Drawing on PubChem BioAssay AID1159606 (Sanford-Burnham Center for Chemical Genomics, 2016), this text covers inhibition for 87 compounds.

The assay is described as follows: blockers of TWEAK-induced Fn14 reporter activity – luciferase reporter cells, uHTS, primary screen (AID 1159606). Conditions: TWEAK-stimulated Fn14 reporter cells, luciferase luminescence, 8 h; at 10 µM; active compounds read high.
Consider `CC(=O)c1nc(N2C(=O)C3CC=C(C)CC3C2=O)sc1C` (configuration not stated), for which the inhibition was -2.22%.

Regarding `CCN(CCCNC(=O)CCn1c(=O)[nH]c2ccsc2c1=O)c1ccccc1`, the inhibition is -1.46%. Take `CCCCn1c(N)c(N(CCOC)C(=O)CSCC(=O)Nc2cccc(C)c2)c(=O)[nH]c1=O`: the inhibition was 4.51%.

For `CN(C(=O)c1cccc(OC2CCN(S(=O)(=O)N(C)C)CC2)c1)C1CCOC1` (configuration not stated), the inhibition was -26.3%. The value for `Cc1ccc(NC(=O)Cc2nc(COC(=O)C(C)NS(=O)(=O)c3ccc(C)cc3)cs2)cc1` (configuration not stated) was -7.54%; that for `COc1ccc(/C=N/Nc2ncnc3sc4c(c23)CCCC4)cc1O` was 91.4% (active); that for `O=C1NC[C@H](Cc2ccc(O)cc2)N(C[C@H]2CCCN2C[C@H](Cc2ccccc2)N2C[C@H](Cc3ccccc3)N(CCc3ccccc3)C(=O)C2=O)C1=O` was -7.56%. Then `C=CCn1c(SCc2nnc(-c3ccccc3)o2)nnc1C(O)c1ccccc1` (configuration not stated), with -3.86%. `CC(=O)Nc1c2c(nn1-c1cccc(C)c1)CSC2`: the inhibition was -5.72%. The value for `Cc1c(NC(=O)C(C)OC(=O)c2ccccc2O)c(=O)n(-c2ccccc2)n1C` (configuration not stated) was 2.88%. Then `CCOC(=O)c1c(C)[nH]c2c1-c1ccccc1C(=O)C2=O`, with 101% (active); and `O=C(CN1CCOC1=O)N1CCCC(Nc2ccc(F)c(F)c2)C1` (configuration not stated), with -4.67%; and `CCc1nc2ccc(C(=O)Nc3cccc(OC)c3)cn2c1N(CCC(C)C)CCN(C)C`, with 15.5%.

As to `COC(=O)c1ccc2nc(-c3ccc(C)cc3)c(Cc3ccc(OC)cc3C)n2c1`, the inhibition is -18.1%. The value for `CC(Sc1ncnc2c1cnn2-c1ccccc1)C(=O)Nc1ccc(N2CCOCC2)cc1` (configuration not stated) was -20.4%.

Consider `O=C(NCc1ccc(F)cc1)c1cc(C2CCCCN2C(=O)C2CCCCC2)on1` (configuration not stated), for which the inhibition is 32.6%. The value for `O=C(NC1CC1)c1cccc(Br)c1` was 84.3% (active). Regarding `Cc1cc(SCC(=O)c2ccccc2)nc(SCC(=O)c2ccccc2)n1`, the inhibition was 53.9% (active). The value for `CC(C)C[C@H]1CNC(=O)C(=O)N1C[C@@H]1CCCN1C[C@H](Cc1ccccc1)N1C[C@H](CC(C)C)N(CC2CCCCCC2)C(=O)C1=O` was 5.6%.

As for `CC(=O)c1c(C)n(-c2ccc(N(C)C)cc2)c2ccc(OCC(N)=O)cc12`, the inhibition was 57.5% (active). The value for `CC1Sc2ccc(S(=O)(=O)CCC(=O)NCc3ccccc3Cl)cc2NC1=O` (configuration not stated) was 0.42%.

With `Cc1cc(C(=O)COC(=O)CCCN2C(=O)c3ccccc3C2=O)c(C)n1C`, the inhibition was 5.35%.

As to `COc1cc(/C=C/C(=O)OCC(=O)Nc2cccc(Oc3ccccc3)c2)ccc1O`, the inhibition was 14.2%.

For `CCOC(=O)[C@H]1[C@H]2COc3ccc(C)cc3[C@@H]2N2C(=O)CN(Cc3ccc(F)cc3)C(=O)[C@@]12C`, the inhibition was -5.2%. Then `CC(=O)C1=C(C)NC2=C(C(=O)CC(C)(C)C2)C1C` (configuration not stated), with 16%; and `Cc1nc(NC(=O)c2ccc3c(c2)OCCO3)ccc1Br`, with 30.4%. For `CN(C)S(=O)(=O)c1ccc(Oc2ccc(S(=O)(=O)N(C)C)cc2)cc1`, the inhibition was 6.23%. Then `CC1CCCCC1NC(=O)CN1CCC(O)(c2ccc3c(c2)OCO3)CC1` (configuration not stated), with 3.52%.

Take `COc1cc2[nH]c(=S)n(CCN3CCCCC3C)c(=O)c2cc1OC` (configuration not stated): the inhibition is 77.3% (active).

With `Cc1ccc(-c2cc(N)on2)cc1`, the inhibition was -5.28%. As to `CCOC(=O)[C@]12CCC=C1N(CCC1=CCCCC1)C(=O)[C@H](CC(=O)NCc1ccc(C)o1)C2`, the inhibition was 5.47%.

For `CCOc1ccc(NC(=O)CN(C)CC(=O)Nc2cccc(Cl)c2C)cc1OCC`, the inhibition is 5.07%. Then `C=CCn1c(C)cc(C2=NNC(=NCC)SC2)c1C`, with 107% (active); and `CCCCC(O)C1=C[N+](=O)CC=C1` (configuration not stated), with 39.5%; and `S=C(NCc1ccco1)Nc1ccc2c(c1)OCCO2`, with 2.21%.

With `COC(=O)c1cc2n(n1)CCCNC2=O`, the inhibition was -0.66%. As for `COc1ccccc1C(=O)NC(=S)NC12CC3CC(CC(C3)C1)C2`, the inhibition is 0.54%. The value for `Cc1cc2oc(C(=O)Nc3c(C)n(C)n(-c4ccccc4)c3=O)c(C)c2cc1Cl` was 4.85%. Then `CCC(C)NC(=O)c1ccccc1NC(=O)c1ccccc1N(C)S(C)(=O)=O` (configuration not stated), with -11.3%.

As to `Cc1[nH]c(=O)c(C(=O)/C=C/c2ccccc2)c2c1CCCC2`, the inhibition was 83.9% (active).

Turning to `O=C(COc1cccc(F)c1)Oc1ccc(C(=O)c2ccccc2)cc1`, the inhibition was 10.4%. Then `CCc1ccccc1OCC(=O)Nc1ccc(C)c(S(=O)(=O)N2CCCCCC2)c1`, with 12.8%; and `O=C1NC[C@H](CCCCN2C[C@H](Cc3ccccc3)N(Cc3ccccc3)C(=O)C2=O)N(CCc2ccc(O)cc2)C1=O`, with -9.13%. Take `COc1cccc2sc(Nc3nc(C)c(C(C)=O)s3)nc12`: the inhibition is 94.3% (active). Then `CCOc1cc2[nH]c(=S)n(CCN3CCCCC3C)c(=O)c2cc1OCC` (configuration not stated), with -2.73%. The value for `COc1ccc(NC(C(=O)Nc2cccc(C(C)=O)c2)c2ccccc2)cc1` (configuration not stated) was -31.7%; that for `Cc1noc(C)c1CSCC(=O)Nc1nc2ccc(Oc3ccccc3)cc2s1` was -4.3%. Then `COc1cccc(/C=C/C(=O)OCC(=O)N2CCN(c3ccccc3)CC2)c1`, with 77.7% (active). Regarding `COC(=O)c1ccc2nc(-c3cccc(Br)c3)c(Cc3ccccc3C(F)(F)F)n2c1`, the inhibition was -11.5%.

Turning to `CCOC(=O)N1CCN(C(c2ccnc3ccccc23)c2nnnn2-c2c(C)cccc2C)CC1` (configuration not stated), the inhibition was 8.32%. On to `Cc1cccc(N2C(=O)c3ccc(C(=O)Nc4cccc(C(=O)O)c4)cc3C2=O)c1`, for which the inhibition is 8.83%. `O=S(=O)(NCc1ccccc1Cl)c1cnc[nH]1`: the inhibition is -2.25%. The value for `Cc1ccc(-n2c(SCC(=O)N3c4ccccc4Sc4ccccc43)nnc2-c2ccncc2)cc1` was 20.4%; that for `FC(F)(F)c1ccc2nnc(-c3c(Cl)cccc3Cl)n2c1` was 0.93%. The value for `O=C(Nc1ccn(Cc2ccccc2F)n1)c1ccc(COc2ccc(Cl)cc2Cl)o1` was 33.4%; that for `CCCCCCc1cc2cc(-c3nnc(-c4ccccc4)o3)c(=O)oc2cc1O` was 69.9% (active).

`CCCn1c(N)c(C(=O)CSc2nc3ccccc3c(=O)n2-c2ccc(OC)cc2)c(=O)[nH]c1=O`: the inhibition was 2.25%. On to `Cc1cccc(CN2CCC(CNC(=O)Nc3ccc(F)c(Cl)c3)CC2)c1`, for which the inhibition was 10.9%. As for `CCCCCn1nnnc1-c1nc2cc3ccccc3cc2[nH]c1=O`, the inhibition is -12.3%.

On to `O=C1CSC(=S)N1c1ccc(Cl)c(Cl)c1`, for which the inhibition is 49.6%. Regarding `COc1ccc(CCNc2cc(N3CCN(C(=O)c4ccccc4OC)CC3)ccc2[N+](=O)[O-])cc1OC`, the inhibition was 94.3% (active). The value for `COc1ccc(-c2cc(C(=O)NCCCN3CCCC3=O)c3ccccc3n2)cc1OC` was -9.51%; that for `O=C(Nc1cccc(NC(=O)c2ccccc2[N+](=O)[O-])c1)c1ccccc1Cl` was -3.52%. In the case of `CCOC(=O)/C(=C\c1ccc([N+](=O)[O-])cc1)C(=O)c1cc(C(C)=O)c(Nc2ccccc2)s1`, the inhibition is 104% (active). Then `CCSc1nc(=S)n(CC)c(C)c1C(C)=O`, with -1.72%. Then `Cc1cc(-c2n[nH]c(=S)n2-c2ccc(C)c(C)c2)no1`, with 4.62%; and `COCCOC(=O)c1c(C)oc2cc(Br)c(OCC(N)=O)cc12`, with -6.98%; and `COc1ccc(NC(=O)C2Cc3c(-c4ccc(Cl)cc4)ccnc3O2)cc1` (configuration not stated), with 6.65%. For the compound `O=C(O)CSCc1ccc(C(=O)O)o1`, the inhibition is -3.63%. `Cc1ccsc1C(=O)OCC(=O)c1cc(C)n(CC2CCCO2)c1C` (configuration not stated): the inhibition was 103% (active). The value for `O=C1CCCCC1Sc1ccc(Cl)cc1[N+](=O)[O-]` (configuration not stated) was 5.84%. The value for `COc1ccc(N/C=C(\C2OC(=O)c3ccccc32)[N+](=O)[O-])cc1` (configuration not stated) was 9.49%. With `Cc1cccc(C(=O)O)c1[N+](=O)[O-]`, the inhibition was -0.13%.

On to `Cc1ccc(NC(=O)N2CCSc3ccccc32)cc1`, for which the inhibition is -12.4%. The value for `O=C(Nc1nnc(C2CC2)s1)c1ccccn1` was 65.5% (active); that for `CC1(C(=O)NS(=O)(=O)c2ccc3ccccc3c2)CCN1C(=O)C1(c2ccc(Cl)cc2)CCC1` (configuration not stated) was 17.7%; that for `CCCCOCCCNC(=O)C[C@@H]1C[C@@]2(C(=O)OC)CCCCC=C2N(CCC2=CCCCC2)C1=O` was 11%. Regarding `Cc1cc(C(=O)COc2ccccc2Cl)c(C)n1C1CC1`, the inhibition is -10.6%. Then `CN(Cc1ccccc1)C(=O)[C@@H]1CCCN1C(=O)[C@@H]1CCCN1C(=O)c1c(F)cccc1F`, with 12.3%. In the case of `C#CCNc1ccc(C(=O)OCC)cc1`, the inhibition is -3.49%. Then `O=C(O)c1ccc(N/N=C/c2ccc3ncccc3c2)cc1`, with 95.2% (active); and `O=C(CCc1ccc(S(=O)(=O)NC2CCCCC2)cc1)NCc1ccccc1`, with 1.8%; and `Cc1ccc(OCCCC(=O)N2CCOCC2)c(C)c1`, with -41.6%. The value for `CC(Nc1ccc([N+](=O)[O-])cc1[N+](=O)[O-])c1ccccc1` (configuration not stated) was -18.4%. As to `CCNC(=S)Nc1ccc2c(c1)c(=O)n(C)n2Cc1ccc(Cl)cc1`, the inhibition is 10.2%.

Take `CC(OC(=O)c1ccc2ccccc2n1)C(=O)c1ccccc1` (configuration not stated): the inhibition was -11.2%. Then `CCOC(=O)N1CCN(C(=O)Cn2cnc3ccccc3c2=O)CC1`, with -13.1%.
